Screens as filed in PubChem.
Compounds with a hit are over-represented: about 1.3% of the library has one in this group of screens.
ADAM10 inh: human ADAM10 inhibitors, primary screen, biochemical, QFRET, HTS; Disintegrin and metalloproteinase domain-containing protein 10 (Homo sapiens), O14672; recombinant ADAM10, EDANS/DABCYL FRET peptide cleavage, 3 h; inhibition, % at 7 µM; 0.62% of 370,000 active;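 active means inhibition above a per-campaign cutoff equal to the mean of compounds falling between control-based bounds plus 3 SD, cut at about 20% in these data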;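 further: 0% = DMSO wells while the 100% control is not disclosed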
ADAM17 inh: ADAM17 inhibitors, primary screen, biochemical, QFRET; Disintegrin and metalloproteinase domain-containing protein 17 (Homo sapiens), P78536; recombinant ADAM17, EDANS/DABCYL FRET peptide cleavage; inhibition, % at 6.95 µM; 0.83% of 370,000 active; AID 720648, 2013;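 active means inhibition above the mean of compounds lying between control limits plus 3 SD, set per campaign, cut at about 8.5% in these data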;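 further: 0% = DMSO-only wells as the low control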
GC-A act: GC-A stimulated cGMP production enhancers – HEK293 GC-A cells, cGMP TR-FRET, EC30 ANP, primary screen; 0% at EC30 ANP, 100% saturating ANP; activation, % at 10 µM; 0.14% of 370,000 active; in the data active means activation above about 40%
NPR2 activator: human GC-B receptor activators, primary screen, HEK293 GC-B cells, cGMP TR-FRET, EC30 CNP; Atrial natriuretic peptide receptor 2 (Homo sapiens), P20594; 0% at EC30 CNP, 100% saturating CNP; activation, % at 10 µM; 0.11% of 370,000 active; AID 1920062, 2024;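 active means activation at 10 µM reaching about 35% in either raw or pattern-adjusted values, limit read from the data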
Target sequence (P20594 whole entry, looked up): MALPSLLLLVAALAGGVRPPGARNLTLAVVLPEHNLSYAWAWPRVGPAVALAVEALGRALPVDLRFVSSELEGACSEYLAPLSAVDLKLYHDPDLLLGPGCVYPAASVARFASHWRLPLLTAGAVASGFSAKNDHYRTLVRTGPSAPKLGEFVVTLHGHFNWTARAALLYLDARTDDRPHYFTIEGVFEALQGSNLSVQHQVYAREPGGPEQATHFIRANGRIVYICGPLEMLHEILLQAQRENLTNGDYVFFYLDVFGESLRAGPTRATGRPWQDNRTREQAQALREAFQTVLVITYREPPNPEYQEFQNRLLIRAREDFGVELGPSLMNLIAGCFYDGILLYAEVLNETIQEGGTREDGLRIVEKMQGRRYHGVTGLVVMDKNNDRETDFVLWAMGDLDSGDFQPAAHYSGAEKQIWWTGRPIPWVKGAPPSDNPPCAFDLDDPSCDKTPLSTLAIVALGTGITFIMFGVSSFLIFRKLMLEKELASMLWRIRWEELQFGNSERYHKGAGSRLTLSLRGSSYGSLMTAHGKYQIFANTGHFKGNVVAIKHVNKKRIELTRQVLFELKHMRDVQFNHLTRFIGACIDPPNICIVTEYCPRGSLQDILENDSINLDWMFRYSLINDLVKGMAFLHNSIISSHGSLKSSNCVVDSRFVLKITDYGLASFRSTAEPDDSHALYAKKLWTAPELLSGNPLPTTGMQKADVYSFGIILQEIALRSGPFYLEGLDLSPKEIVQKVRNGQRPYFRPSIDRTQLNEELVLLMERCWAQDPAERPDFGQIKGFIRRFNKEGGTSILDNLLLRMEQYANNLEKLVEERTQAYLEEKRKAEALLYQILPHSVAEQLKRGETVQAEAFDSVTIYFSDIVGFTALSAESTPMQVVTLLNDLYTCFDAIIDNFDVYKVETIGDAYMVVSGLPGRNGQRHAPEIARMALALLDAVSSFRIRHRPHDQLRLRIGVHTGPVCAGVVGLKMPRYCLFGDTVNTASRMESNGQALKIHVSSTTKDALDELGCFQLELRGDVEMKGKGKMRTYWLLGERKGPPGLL
ADAM10 ctr: ADAM10 inhibitors, counter-screen for ADAM17 exosite inhibitor project, biochemical, FRET, human ADAM10 | shares compounds with ADAM17 inh | AID 743256, 2014 | inhibition, % at 6.95 µM | 47% of 2,900 active | recombinant ADAM10, EDANS/DABCYL FRET peptide cleavage, 3 h;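 active means mean inhibition over the triplicate runs exceeds the activity threshold set in the earlier primary screen, cut at about 20% in these data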;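 further: 0% = DMSO wells and 100% = marimastat wells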
ADAM17 confirm: ADAM17 inhibitors, hit retest, confirmation, biochemical, QFRET peptide cleavage | shares compounds with ADAM17 inh | recombinant ADAM17, EDANS/DABCYL QFRET peptide cleavage | inhibition, % at 6.95 µM | 65% of 2,900 active;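 active means mean inhibition across replicates above the hit cutoff set in the primary screen, cut at about 8.5% in these data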;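 further: 0% = DMSO wells and 100% = marimastat wells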
Numbers without * were called inactive; . = no result shown.

SMILES	ADAM10 inh	ADAM17 inh	GC-A act	NPR2 activator	ADAM10 ctr	ADAM17 confirm
Cn1cc(C(=O)C(=O)N2CCCCC2)c2ccccc21	-8	0	1	0	.	.
CC(C)c1ccc(S(=O)(=O)Nc2ccc3c(c2)OCO3)cc1	8	12*	2	4	8	6
COc1cccc(C=NNC(=O)CSc2nc3ccccc3[nH]2)c1O	17	10*	-2	-11	-7	0
Clc1ccccc1NN=Cc1ccccn1	-4	0	-1	-1	.	.
COc1cccc(C(C)(O)c2nc(-c3ccccc3OC)cs2)c1 (centres undefined)	12	6	-2	-1	.	.
OCCOCCn1c(C(CO)Nc2nc(-c3cccc(Br)c3)cs2)nc2ccccc21 (centres undefined)	2	3	-5	-10	.	.
NC(=O)C1=C(c2ccccc2)c2ccccc2C1=O	-12	-2	15	20	.	.
Fc1cc(Br)ccc1COc1ccc(-c2nnco2)cc1	-12	-2	17	-5	.	.
Cc1cc(NC(=O)CSc2nc3cc(Cl)ccc3s2)no1	3	0	-4	-5	.	.
Cc1cc(C)cc(N(CC(=O)NC2CCCC2)C(=O)CNC(=O)c2cccs2)c1	0	1	-1	2	.	.
Cc1ccccc1OCc1nnc(SCC(=O)Nc2ccc3nc(SCC(=O)Nc4ccccc4)sc3c2)n1C	12	11*	-8	-2	-43	-8
Cc1cc(C)c(OCC(=O)Nc2ccc(NC(=O)c3ccco3)cc2)c([N+](=O)[O-])c1	-9	-1	-2	3	.	.
Cc1cc(C(=O)Nc2ccccc2C)n(-c2ccccc2)n1	-2	-3	6	-2	.	.
CCOc1ncccc1C(=O)N(CC)CC(=O)NCc1ccc(F)cc1	-11	0	1	-6	.	.
COC(=O)N/N=C/c1cc([N+](=O)[O-])cc(Br)c1O	18	11*	-2	-1	6	4
Cc1ccc(-n2c(COc3ccccc3)nnc2SCC(=O)Nc2ccccc2-c2ccccc2)cc1	16	8.9*	-7	5	32*	16*
O=C1Nc2ccccc2-n2nnnc2C1N1CCN(c2ccc(C(F)(F)F)cc2[N+](=O)[O-])CC1 (centres undefined)	19	8.6*	-1	-2	32*	18*
Cc1cccc(Nc2ncccc2C(=O)NCc2cccs2)c1C	16	10*	0	-8	27*	15*
O=C(O)C1CCCC[C@H]1C(=O)Nc1ncc([N+](=O)[O-])s1 (some centres undefined)	4	1	-1	3	.	.
Cc1ccc(S(=O)(=O)N2C[C@@H](C)[C@]3(C2)[C@H](O)[C@H](OC(=O)Nc2c(C)noc2C)C[C@H]2C(=O)N(c4ccccc4)C(=O)[C@H]23)cc1	4	-2	-1	-3	.	.
CC(C)(c1ccccc1)c1ccc(OCCn2cnc3ccccc3c2=O)cc1	16	9.6*	-10	-8	27*	15*
CCOC(=O)[C@]12CCCC3=C1N(CCC3)C(=O)[C@@H](CC(=O)N1CCCC1)C2	-1	0	-4	-1	.	.
COc1ccc(CNc2oc(COc3ccc(Cl)cc3)nc2C#N)cc1	18	11*	2	3	31*	16*
COc1cc(NC(=O)C2CCCN(S(=O)(=O)c3ccc(Cl)s3)C2)cc(OC)c1 (centres undefined)	5	10*	-8	-8	35*	19*
CCOC(=O)CSc1ccc(S(=O)(=O)N2CCCCC2)cc1[N+](=O)[O-]	-3	-5	1	-2	.	.
SMILES	ADAM10 inh	ADAM17 inh	GC-A act	NPR2 activator	ADAM10 ctr	ADAM17 confirm
CCOC(=O)c1c(NC(=O)CSc2c[nH]c3ccccc23)sc2c1CCC2	18	9.8*	-6	-2	34*	21*
CC(COc1cccc(F)c1)CN1CCC(C(O)(c2ccccc2)c2ccccc2)CC1 (centres undefined)	14	9.8*	-12	-4	11	6
CC(C)(C)c1ccc(CC(=O)N2CCC2(C)C(=O)NS(=O)(=O)c2cccc(F)c2)cc1 (centres undefined)	-9	-1	-5	1	.	.
O=C(c1cn(Cc2ccccc2)nc1-c1ccc(Cl)cc1)N1CCN(c2ccccn2)CC1	0	9.5*	-2	-3	16	6
c1nc(NCc2ccc3c(c2)OCO3)c2cc(-c3ccc4c(c3)OCCO4)ccc2n1	-88	-27	5	3	.	.
O=C1NC(=O)C(Cc2ccc(Cl)cc2)(c2ccccc2)N1 (centres undefined)	7	40*	-4	1	13	65*
CCOc1ccc(CN(C)C(=O)c2ccc(S(=O)(=O)N(C)c3ccccc3OC)cc2)cc1	16	18*	-2	5	4	5
CCOC(=O)[C@]12CCCC=C1N(Cc1cccc3ccccc13)C(=O)[C@H](CC(=O)NCc1cccc3ccccc13)C2	6	11*	-3	2	12	5
CC1(C)CC(=O)C=C(Nc2ccccc2NC(=O)c2cccc(F)c2F)C1	-4	-2	-2	3	.	.
CCCCOP(=O)(OCCCC)C(O)c1ccc(Br)cc1 (centres undefined)	11	11*	-16	-9	-6	0
N#CC(=C1C=CC(=NO)C(Cl)=C1)c1ccccc1	7	5	-3	2	.	.
CCOC(=O)N1CCC(n2c(SCC(=O)Nc3ccccc3OC)nc3ccccc3c2=O)CC1	17	10*	0	2	29*	16*
CN(c1cccc(NC(=O)CN(c2cccc(Cl)c2)S(=O)(=O)c2ccc(Cl)cc2)c1)S(C)(=O)=O	18	11*	-6	-2	31*	16*
O=C(O)c1cccc(NC(=S)NC(NC(=O)c2ccco2)C(Cl)(Cl)Cl)c1 (centres undefined)	-13	-2	-5	8	.	.
